Assay results as given in PubChem BioAssay AID434962 (The Scripps Research Institute Molecular Screening Center, 2010).
Screen size: about 320,000 compounds; about 1,300 (0.41%) were called active. This excerpt belongs to a sample that is enriched for actives. A number with no mark means an inactive call.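 Rule for the calls: active = percent inhibition above the average of all tested compounds plus 3 SD, set per screening campaign (cut at about 16% in these data); inactive = the rest.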

biological target: Insulin-degrading enzyme (Homo sapiens) (UniProt P14735); experiment: cellular IDE Abeta-cleavage inhibition – fluorescence polarization, HEK cells, FAbetaB substrate, primary screen (AID 434962); conditions: at 5.59 µM, hits give high values;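 note: IDE supplied by intact live HEK cells; FP after avidin binding of uncleaved biotin substrate so inhibition keeps polarization high; 0% = DMSO wells and 100% = 60 µM reference IDE inhibitor Ii1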
Sequence (P14735 whole entry, looked up): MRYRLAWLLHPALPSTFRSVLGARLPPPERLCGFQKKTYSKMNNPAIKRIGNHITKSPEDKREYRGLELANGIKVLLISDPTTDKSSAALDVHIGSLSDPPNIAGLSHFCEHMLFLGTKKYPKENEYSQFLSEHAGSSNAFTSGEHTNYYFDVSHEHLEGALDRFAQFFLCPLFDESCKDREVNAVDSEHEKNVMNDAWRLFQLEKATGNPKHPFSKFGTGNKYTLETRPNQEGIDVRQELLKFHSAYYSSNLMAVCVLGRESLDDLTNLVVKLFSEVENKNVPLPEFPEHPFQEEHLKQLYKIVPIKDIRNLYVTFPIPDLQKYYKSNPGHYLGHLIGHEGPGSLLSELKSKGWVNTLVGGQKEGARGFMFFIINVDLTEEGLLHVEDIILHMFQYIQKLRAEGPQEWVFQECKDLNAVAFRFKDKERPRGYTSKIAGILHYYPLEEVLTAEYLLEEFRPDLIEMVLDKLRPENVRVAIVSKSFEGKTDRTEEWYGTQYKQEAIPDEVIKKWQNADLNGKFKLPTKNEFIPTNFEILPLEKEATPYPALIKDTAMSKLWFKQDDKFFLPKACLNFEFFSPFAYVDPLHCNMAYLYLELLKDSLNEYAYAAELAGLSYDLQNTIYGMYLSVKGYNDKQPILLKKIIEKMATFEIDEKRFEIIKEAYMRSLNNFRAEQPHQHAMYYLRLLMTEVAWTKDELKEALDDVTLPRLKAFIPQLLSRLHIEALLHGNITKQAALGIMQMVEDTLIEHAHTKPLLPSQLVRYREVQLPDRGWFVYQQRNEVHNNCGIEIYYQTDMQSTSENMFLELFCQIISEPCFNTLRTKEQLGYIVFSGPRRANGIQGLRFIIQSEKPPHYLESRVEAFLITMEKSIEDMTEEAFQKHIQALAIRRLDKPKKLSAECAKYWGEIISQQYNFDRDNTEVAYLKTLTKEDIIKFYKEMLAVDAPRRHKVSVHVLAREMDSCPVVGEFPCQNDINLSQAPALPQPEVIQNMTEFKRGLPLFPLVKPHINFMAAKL

In order of rising inhibition:
1. C=CCSc1nc2c(c(=O)[nH]c(=O)n2C)n1Cc1ccccc1  -11.6%
2. Cc1cc(N2C(=O)C(O)=C(C(=O)c3ccc(C)o3)C2c2ccc(OCc3ccccc3)cc2)no1 (stereo not drawn)  -9.32%
3. O=C(c1cccc(Br)c1)N1CCN(C2=NS(=O)(=O)c3ccccc32)CC1  -5.26%
4. CC[C@H]1OC(=O)[C@H](C)[C@@H](O[C@H]2C[C@@](C)(OC)[C@@H](O)[C@H](C)O2)[C@H](C)[C@@H](O[C@@H]2O[C@H](C)C[C@H](N(C)C)[C@H]2O)[C@](C)(O)C[C@@H](C)[C@@H]2N[C@@H](COCCOC)O[C@H]([C@H]2C)[C@]1(C)O  -4.09%
5. Cc1ccccc1NC(=O)c1nn(-c2ccc(F)c(F)c2)ccc1=O  -4.03%
6. CC(C)COc1ccc(C(=O)NNC(=O)CCC(=O)c2cccs2)cc1  -2.82%
7. COc1cc(C(=O)NCC(=O)N2CC=C(c3ccccc3)CC2)cc(OC)c1OC  -2.8%
8. COc1ccccc1N(CC(=O)Nc1ccc(C(F)(F)F)cc1)S(C)(=O)=O  -2.79%
9. CCOC(=O)c1c(C)n(C)c2ccc(OC)c(NS(=O)(=O)CC)c12  -2.79%
10. CN(C(=O)c1cccc(NC(=O)Cc2cccc([N+](=O)[O-])c2)c1)C1CCCCC1  -2.48%
11. O=C(NNS(=O)(=O)c1c(F)cc(F)c(Cl)c1F)C12CC3CC(CC(C3)C1)C2  -2.1%
12. NC(=O)NC(=O)CSc1nc2cc([N+](=O)[O-])ccc2n1-c1cccc(C(F)(F)F)c1  -2.07%
13. COc1cc(NS(=O)(=O)c2ccc(NC(=S)NC(=O)c3ccc(Br)cc3)cc2)ncn1  -2.01%
14. Cc1c(C(=O)Nc2cccc(S(=O)(=O)N3CCOCC3)c2)oc2ccccc12  -1.96%
15. COc1ccc(-c2onc3ccc(C(C)=O)cc23)cc1  -1.49%
16. CC(C)C(=O)Nc1c(O)c2ccccc2[nH]c1=O  -1.36%
17. CCOC(=O)c1nn(-c2cccc(C)c2)cc1C(=O)c1ccccc1  -1.22%
18. N#C/C(=C(/O)COc1cccc2ccccc12)c1nc2ccccc2[nH]1  -1.21%
19. CN(C)/C=C/C(=O)c1cnc2sccn2c1=O  -1.17%
20. C=CCOc1ccccc1NC(=O)CN1C(=O)CNC1=O  -0.94%
21. O=C(/C=C/c1ccc2c(c1)OCCO2)c1ccc(O)cc1  -0.89%
22. COc1ccc(/C=C2\CCCC3C2=NN(C(=O)c2scnc2C)C3c2ccc(OC)cc2)cc1 (stereo not drawn)  -0.54%
23. O=C(O)c1cc(S(=O)(=O)NC2CCCc3ccccc32)ccc1O (stereo not drawn)  -0.45%
24. O=C(c1cccs1)n1nc(NCc2ccccc2)nc1NCc1ccccc1  -0.3%
25. COc1cccc2cc(C(N)=O)/c(=N\NC(=O)c3ccccc3)oc12  -0.22%
26. O=C(O)/C=C/c1ccc(OCCCF)cc1  -0.17%
27. CC(C)(C)C(=O)Nc1ccc(C(=O)N/N=C/c2ccccc2OC(=O)c2ccc(Cl)cc2Cl)cc1  -0.07%
28. Cc1ccc(NC(=O)C2CCN(S(=O)(=O)c3ccc4c(c3)NC(=O)CO4)CC2)cc1C  -0.04%
29. COc1ccc2c(c1)c1nc3n(c(=O)c1n2CC(=O)Nc1ccccc1)CCS3  -0.03%
30. CCN1C(=S)N[C@@H](CCc2ccccc2)[C@H](C(=O)OC)[C@H]1C  0.06%
31. O=C(Nc1ccccc1)N1CCN(C2c3ccccc3-c3ccccc32)CC1  0.11%
32. CC(=O)[C@@]12O[C@@H]1C[C@H]1[C@@H]3CC[C@H]4C[C@@H](O)CC[C@]4(C)[C@H]3CC[C@@]12C  0.23%
33. O=C(COc1ccc(/C=N/NC(=O)c2ccc(O)cc2)cc1)Nc1ccc([N+](=O)[O-])cc1  0.35%
34. O=C(CCc1nnc(Cc2ccc3c(c2)OCO3)o1)NCCc1ccccc1Cl  0.48%
35. COC(=O)Nc1ccc(S(=O)(=O)Nc2cc(OC)nc(OC)n2)cc1  0.87%
36. COc1cccc(CNC(=O)COc2cc(O)c3c(c2)OC(C)(C)CC3=O)c1  0.91%
37. O=C(CSc1nnc(CNC(=O)c2ccc(F)cc2)o1)Nc1ccc2c(c1)OCO2  1.15%
38. O=C(COC(=O)CCc1ccc(S(=O)(=O)N2CCOCC2)cc1)Nc1cccc(Cl)c1  1.15%
39. CC1C(=O)Nc2ccc(S(=O)(=O)N3CCN(c4ccccc4F)CC3)cc2NC1=O (stereo not drawn)  1.3%
40. CCc1nn(CCCC(=O)Nc2ccc(C)c(C)c2)c(=O)c2cc3occc3n12  1.46%
41. CN(C)/C=C1/Nc2ccccc2C1=O  1.5%
42. CC(=O)Nc1ccc(/C=C/C(=O)c2ccccc2)cc1  1.53%
43. C=CCOc1cccc(C2C(C(=O)c3ccc(C)o3)=C(O)C(=O)N2CCCn2ccnc2)c1 (stereo not drawn)  1.55%
44. CCCOC(=O)Cc1c(O)c2ccccc2[nH]c1=O  1.56%
45. Cc1cccc2sc(N(CCCN(C)C)C(=O)CCS(=O)(=O)c3ccccc3)nc12  1.58%
46. COCCN(Cc1nc(-c2ccc(C(F)(F)F)cc2)no1)C(C)C  1.82%
47. CCCC1CCC(=NNC(=S)NCCc2ccccc2)CC1 (stereo not drawn)  1.89%
48. NS(=O)(=O)c1cccc(NC(=O)CC23CC4CC(CC(Br)(C4)C2)C3)c1  2%
49. Cn1cncc1C#Cc1c(-c2ccsc2)sc2ccccc12  2.04%
50. Cc1ccc(NC2CCCN(C(=O)CCC3(C)CC3)C2)cc1C (stereo not drawn)  2.09%
51. Cn1cccc1C(=O)NNC(=O)COc1ccc(Br)cc1  2.25%
52. CC(=O)N1CCSc2ccc(S(=O)(=O)N3CCC(C)CC3)cc21  2.25%
53. Cc1nn(C)cc1C(=O)Nc1ccccc1Br  2.37%
54. COc1c(Br)cc2c(C)c(C(=O)N3CCOCC3)oc2c1Br  3.66%
55. Cc1ccc(CC(=O)Nc2ccc(S(=O)(=O)N3CCOCC3)cc2)cc1C  3.81%
56. O=C(Nc1cccc(NC(=O)N2CCN(c3ccccc3)CC2)c1)N1CCN(c2ccccc2)CC1  3.98%
57. Cc1ccc(C)c(NS(=O)(=O)c2ccc(OCC(=O)NCc3cccnc3)cc2)c1  4.06%
58. COc1ccc2nc3n(c(=O)c2c1)-c1ccc(Cl)cc1C(=O)NC3Cc1ccccc1 (stereo not drawn)  4.46%
59. CCCNC(=O)N1CCN(C(=O)NCCC)CC1  4.47%
60. Cc1nnc2n1N=C(c1ccc3c(c1)NC(=O)CO3)CS2  4.61%
61. CN(C(=O)COC(=O)c1ccc(Br)o1)c1c(N)n(Cc2ccccc2)c(=O)[nH]c1=O  5.15%
62. CCCCN(C1CCS(=O)(=O)C1)S(=O)(=O)c1ccc(C(C)C)cc1 (stereo not drawn)  5.43%
63. COc1ccc(NS(=O)(=O)c2ccc(NC(=O)C(C)(C(F)(F)F)C(F)(F)F)cc2)nn1  6.58%
64. O=C1Nc2ccccc2/C1=C/c1ccnc2ccccc12  6.65%
65. Cc1ccc2nc(/C(C#N)=C\c3ccc(OC(=O)c4cccs4)cc3)[nH]c2c1  6.77%
66. O=C(Cn1[nH]c(=O)c2ccccc2c1=O)Nc1cccc(-c2nnc3n2CCCCC3)c1  7.74%
67. NC(=O)c1cc2ccccc2o/c1=N/NC(=O)c1cccc(F)c1  7.74%
68. CC(OC(=O)c1ccc2noc(-c3ccccc3)c2c1)C(N)=O (stereo not drawn)  8.12%
69. CNC[C@H]1Oc2c(NC(=O)C3CCCCC3)cccc2C(=O)N([C@H](C)CO)C[C@@H]1C  8.42%
70. CCOc1cc(/C=C(\C#N)c2nc(-c3cccs3)c(NC(C)=O)s2)ccc1O  11%
71. O=C(O)c1ccc2c(c1)C(=O)N(c1ccc(/C=C/C(=O)c3ccccc3)cc1)C2=O  11.8%
72. CS(=O)(=O)N(Cc1ccccc1Cl)c1ccc(C(=O)NCc2cccnc2)cc1  12.1%

`Cc1nn(C)cc1C(=O)c1ccccc1` was tested, and the inhibition was 16.3% (active).
For `Cc1c(C(=O)Nc2cccc(-c3nnc4n3CCCCC4)c2)oc2ccccc12`, the inhibition was 17.2% (active).
With `COc1ccc(NS(=O)(=O)c2ccc(NC(=S)NC(=O)/C=C/c3ccc(C)cc3)cc2)nn1` the inhibition was 24.2% (active).
For `O=C(Nc1ccc(Cl)c(Cl)c1)N1CC=C(c2ccccc2)CC1`, the inhibition was 19.1% (active).
`O=C(N/N=C/c1ccc(OC(=O)c2ccccc2Cl)cc1)c1ccc(O)cc1` was tested, and the inhibition was 17.1% (active).
For `Cc1cc2nc3c(=O)n(Cc4ccccc4)c(=O)[nH]c3nc2cc1N`, the inhibition was 20.4% (active).
For `O=C(/C=C(O)/C=C/c1ccc(O)cc1)/C=C/c1ccc(O)cc1`, the inhibition was 138% (active).
With `C=CCOc1cccc(C2C(C(=O)c3ccc(C)o3)=C(O)C(=O)N2c2nnc(C)s2)c1` (stereo not drawn) the inhibition was 24% (active).
`Cc1cc(C)c(/C=C2\C(=O)Nc3ccccc32)[nH]1` was tested, and the inhibition was 66.2% (active).
For `COc1cc(/C=C(\C#N)c2nc3c(s2)CC(C)CC3)ccc1O` (stereo not drawn), the inhibition was 89.3% (active).
In the case of `COc1cc(/C=C(\C#N)c2nc3ccccc3[nH]2)ccc1O`, the inhibition is reported as 121% (active).
`Oc1ccc(-c2onc3ccc(Cl)cc23)cc1` was tested, and the inhibition was 43.5% (active).
With `O=C(/C=C/c1ccc(N2CCOCC2)cc1)c1ccccc1` the inhibition was 20.5% (active).
In the case of `CCCC(=O)Nc1c(O)c2ccccc2[nH]c1=O`, the inhibition is reported as 20.6% (active).
`O=C(CCc1ccc(S(=O)(=O)N2CCOCC2)cc1)Nc1ccc2ccccc2c1` was tested, and the inhibition was 26.8% (active).
For `CCN(CC)c1ccc2cc(C(N)=O)/c(=N\NC(=O)c3ccncc3)oc2c1`, the inhibition was 64.9% (active).
